Laboratory results as given in PubChem BioAssay.
Active and inactive are the calls of the source.

How the values were obtained:
[1] = tested on: Wnt5a (protein binding on small-molecule microarray); experiment: small molecules binding Wnt5a protein – biophysical, small-molecule microarray, 635/667 nm fluorescence, primary screen (AID 1142); details: 635 nm fluorescence, higher = more signal;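 further: fluorescence read at 667 nm with signal to noise per printed feature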
[2] = ATP-based viability of Huh7 replicon cells – cell-based, CellTiter-Glo luminescence, basal, 48 h, cytotoxicity control for HCV replication inhibitor project, primary screen (AID 1143); details: higher = more signal, called active from +8 up or from −8 down;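 further: Huh7 hepatoma cells carrying a hepatitis C replication reporter with no stimulus; test concentration not given here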
[3] = basal CRE-LacZ reporter activity in PC12 – cell-based, unstimulated, primary screen (AID 1145); details: no forskolin, luminescence, 4.5 h, higher = more signal, called active from +8 up or from −8 down
[4] = forskolin-driven CRE-LacZ activity in PC12 – cell-based, CRE-LacZ reporter, forskolin-stimulated, primary screen (AID 1146); details: luminescence, 4.5 h, higher = more signal, called active from +8 up or from −8 down;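 further: PC12 cells with 6xCRE LacZ reporter stimulated by forskolin 10 µM; beta-galactosidase reporter signal reflecting CREB driven transcription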
[5] = molecular target: Streptavidin (Streptomyces avidinii) (UniProt P22629); experiment: compounds binding control protein streptavidin – biophysical, small-molecule microarray, 635/667 nm fluorescence, artefact control for SMM compound annotation, primary screen (AID 1147); details: higher = more signal;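 further: signal reflects streptavidin binding to arrayed compounds as a control protein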
Chain of Streptavidin (Streptomyces avidinii) (P22629 whole entry, looked up): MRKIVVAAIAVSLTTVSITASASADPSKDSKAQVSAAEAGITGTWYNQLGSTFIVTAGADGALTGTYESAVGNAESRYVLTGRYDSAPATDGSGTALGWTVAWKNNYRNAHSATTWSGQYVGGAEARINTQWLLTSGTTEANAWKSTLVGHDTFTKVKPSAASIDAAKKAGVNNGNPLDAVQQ

[6] = probe aInhba binding on compound microarray – biochemical, small-molecule microarray, 635/667 nm fluorescence, primary screen (AID 1148); details: higher = more signal;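 further: score merges 667nm spot fluorescence with signal-to-noise for antibody binding to printed compounds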
Torsin-1A (Homo sapiens) [7] = molecular target: Torsin-1A (Homo sapiens) (UniProt O14656); experiment: TOR1A wild-type binding on microarray – cell lysate, small-molecule microarray, lysate, 635/667 nm, primary screen (AID 1149); details: COS7 hTOR1A-WT lysate, 635 nm fluorescence, higher = more signal
Chain of Torsin-1A (Homo sapiens) (O14656 whole entry, looked up): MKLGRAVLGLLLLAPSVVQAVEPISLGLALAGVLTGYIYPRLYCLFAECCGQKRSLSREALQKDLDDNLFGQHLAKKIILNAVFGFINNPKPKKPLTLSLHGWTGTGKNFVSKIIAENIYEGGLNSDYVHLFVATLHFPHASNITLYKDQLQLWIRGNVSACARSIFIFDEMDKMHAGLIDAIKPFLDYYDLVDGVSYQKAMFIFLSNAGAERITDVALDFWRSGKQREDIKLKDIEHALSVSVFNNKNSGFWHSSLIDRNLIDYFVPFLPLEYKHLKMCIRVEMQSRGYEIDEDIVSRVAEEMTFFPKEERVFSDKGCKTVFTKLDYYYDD

Torsin-1A (Homo sapiens) [8] = molecular target: Torsin-1A (Homo sapiens) (UniProt O14656); experiment: torsin A mutant lysate binding on microarrays – cell lysate, small-molecule microarray, COS7 lysate, 635/667 nm fluorescence, primary screen (AID 1150); details: COS7 hTOR1A mutant lysate, 635 nm fluorescence, higher = more signal;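 further: score pools 667 nm emission and signal to noise measuring lysate protein binding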
[9] = tested on: Sonic hedgehog protein (Shh); experiment: Sonic hedgehog microarray binding compounds – biochemical, small-molecule microarray, 635/667 nm fluorescence, primary screen (AID 1151); details: 635 nm fluorescence, higher = more signal;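 further: Shh protein binding to compounds spotted on small-molecule microarray slides; score combines spot fluorescence intensity with signal-to-noise across triplicate slides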
[10] = optical density shifts of acrAB sulA E. coli – strain DRC41, OD650, 48 h, E. coli filamentation inducer project, primary screen (AID 1152); details: higher = more signal, called active from +8 up or from −8 down;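 further: E. coli MC1000 strain DRC41 lacking acrAB efflux pump and sulA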
[11] = probe aLefty1 binding on compound microarray – biochemical, small-molecule microarray, 635/667 nm fluorescence, primary screen (AID 1153); details: higher = more signal;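 further: score merges spot fluorescence with signal-to-noise ratio from the scanned slide images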
[12] = plasmodial surface anion channel blockers, osmotic lysis – cell-based, P. falciparum Indochina, OD700, 1 h, primary screen (AID 1154); details: P. falciparum Indochina infected RBC osmotic lysis, higher = more signal, called active from +8 up or from −8 down
[13] = plasmodial surface anion channel blockers, osmotic lysis – cell-based, P. falciparum Indochina, OD700, 2 h, primary screen (AID 1155);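 further: lysis reports solute entry through the parasite surface anion channel PSAC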; details: P. falciparum Indochina infected erythrocytes, higher = more signal, called active from +8 up or from −8 down
[14] = changes in parasitized red cell lysis, either direction – P. falciparum Indochina, OD700, 3 h, PSAC antagonist project, primary screen (AID 1156); details: P. falciparum-infected erythrocytes, osmotic lysis, higher = more signal, called active from +8 up or from −8 down
[15] = plasmodial surface anion channel blockers, osmotic lysis – cell-based, P. falciparum Indochina, OD700, 18 h, primary screen (AID 1157); details: P. falciparum Indochina infected erythrocytes, osmotic lysis OD700, 18 h; higher = more signal, called active from +8 up or from −8 down
[16] = S6 kinase pathway phospho-S6 level changes – cell-based, A549, cytoblot, luminescence, serum-stimulated, primary screen (AID 1158); details: 5 h, higher = more signal;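 further: serum-stimulated A549 lung adenocarcinoma cells; signal is phosphorylated S6 detected by cytoblot immunostaining with HRP secondary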
[17] = molecular target: NADPH oxidase 2 (Homo sapiens) (UniProt P04839); experiment: compounds shifting NOX2 Amplex Red fluorescence – cell-based, HEK293-NOX2, PMA-stimulated, NOX inhibitor project, primary screen (AID 1159); details: 45 min, higher = more signal, called active from +8 up or from −8 down; further: test concentration not given here
Chain of NADPH oxidase 2 (Homo sapiens) (P04839 whole entry, looked up): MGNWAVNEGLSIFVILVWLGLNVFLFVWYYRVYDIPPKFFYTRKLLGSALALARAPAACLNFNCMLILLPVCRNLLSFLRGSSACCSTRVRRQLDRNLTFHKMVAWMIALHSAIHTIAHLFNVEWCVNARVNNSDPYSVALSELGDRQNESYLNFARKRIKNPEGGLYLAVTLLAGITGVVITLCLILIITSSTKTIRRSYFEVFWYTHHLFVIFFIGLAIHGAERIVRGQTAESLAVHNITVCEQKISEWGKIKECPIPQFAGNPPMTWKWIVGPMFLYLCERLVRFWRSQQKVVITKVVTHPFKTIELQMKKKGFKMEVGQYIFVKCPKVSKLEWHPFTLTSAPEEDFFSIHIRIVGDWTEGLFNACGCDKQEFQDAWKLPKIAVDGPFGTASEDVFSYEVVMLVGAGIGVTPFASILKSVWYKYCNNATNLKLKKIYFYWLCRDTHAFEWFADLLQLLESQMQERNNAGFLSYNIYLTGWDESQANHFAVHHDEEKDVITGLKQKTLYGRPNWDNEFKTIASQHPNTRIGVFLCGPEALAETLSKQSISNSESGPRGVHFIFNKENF

[18] = molecular target: NADPH oxidase 4 (Homo sapiens) (UniProt Q9NPH5); experiment: compounds shifting NOX4 Amplex Red fluorescence – cell-based, HEK293-NOX4, tetracycline-induced, NOX inhibitor project, primary screen (AID 1160); details: HEK293-NOX4, Amplex Red H2O2 fluorescence, 45 min; higher = more signal, called active from +8 up or from −8 down
Chain of NADPH oxidase 4 (Homo sapiens) (Q9NPH5 whole entry, looked up): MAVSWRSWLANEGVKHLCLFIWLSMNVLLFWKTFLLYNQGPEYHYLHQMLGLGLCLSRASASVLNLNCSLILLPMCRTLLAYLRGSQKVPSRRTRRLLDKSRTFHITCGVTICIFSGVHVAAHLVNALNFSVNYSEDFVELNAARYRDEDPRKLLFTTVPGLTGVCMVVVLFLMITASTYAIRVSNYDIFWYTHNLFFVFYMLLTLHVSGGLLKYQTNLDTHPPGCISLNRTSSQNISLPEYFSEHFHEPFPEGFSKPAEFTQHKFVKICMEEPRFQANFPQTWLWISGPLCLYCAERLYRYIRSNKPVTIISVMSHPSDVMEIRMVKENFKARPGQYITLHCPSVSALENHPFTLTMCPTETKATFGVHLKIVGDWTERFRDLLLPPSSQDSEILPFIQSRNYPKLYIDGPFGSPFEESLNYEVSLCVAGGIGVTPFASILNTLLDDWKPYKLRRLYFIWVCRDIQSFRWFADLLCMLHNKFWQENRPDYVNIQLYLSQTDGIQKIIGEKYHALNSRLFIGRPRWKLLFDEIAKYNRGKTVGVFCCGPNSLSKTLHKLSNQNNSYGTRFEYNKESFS

[19] = molecular target: NADPH oxidase 5 (Homo sapiens) (UniProt Q96PH1); experiment: compounds shifting NOX5 Amplex Red fluorescence – cell-based, HEK293-NOX5, NOX inhibitor project, primary screen (AID 1161); details: HEK293-NOX5, ionomycin, 45 min, higher = more signal
Chain of NADPH oxidase 5 (Homo sapiens) (Q96PH1 whole entry, looked up): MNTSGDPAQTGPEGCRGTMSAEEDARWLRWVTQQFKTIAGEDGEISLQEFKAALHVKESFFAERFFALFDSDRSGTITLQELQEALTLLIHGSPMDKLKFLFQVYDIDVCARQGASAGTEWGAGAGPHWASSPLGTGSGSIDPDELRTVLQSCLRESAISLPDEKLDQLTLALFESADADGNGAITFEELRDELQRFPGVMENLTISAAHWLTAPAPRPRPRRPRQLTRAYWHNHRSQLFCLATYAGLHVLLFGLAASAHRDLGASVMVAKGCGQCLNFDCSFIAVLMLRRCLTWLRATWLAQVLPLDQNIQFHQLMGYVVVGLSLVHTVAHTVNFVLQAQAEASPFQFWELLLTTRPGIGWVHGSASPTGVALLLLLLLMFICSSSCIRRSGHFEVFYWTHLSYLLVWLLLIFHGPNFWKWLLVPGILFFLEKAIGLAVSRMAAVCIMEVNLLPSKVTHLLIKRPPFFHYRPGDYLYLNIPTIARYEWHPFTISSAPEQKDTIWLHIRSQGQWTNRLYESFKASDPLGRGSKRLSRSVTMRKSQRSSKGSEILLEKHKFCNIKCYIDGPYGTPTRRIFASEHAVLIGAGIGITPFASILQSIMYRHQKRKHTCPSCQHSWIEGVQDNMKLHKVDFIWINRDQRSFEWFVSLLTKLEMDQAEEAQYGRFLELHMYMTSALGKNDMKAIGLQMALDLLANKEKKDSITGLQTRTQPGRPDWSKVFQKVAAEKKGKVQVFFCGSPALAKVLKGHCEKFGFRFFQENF

| Compound | composite z-score [1] | z-score [2] | z-score [3] | z-score [4] | composite z-score [5] | composite z-score [6] | composite z-score (Torsin-1A (Homo sapiens) [7]) | composite z-score (Torsin-1A (Homo sapiens) [8]) | composite z-score [9] | z-score [10] | composite z-score [11] | z-score [12] | z-score [13] | z-score [14] | z-score [15] | z-score [16] | z-score [17] | z-score [18] | z-score [19] |
| --- | --- | --- | --- | --- | --- | --- | --- | --- | --- | --- | --- | --- | --- | --- | --- | --- | --- | --- | --- |
| COCCOC(=O)N1C(=O)[C@@]2(c3cc(C#CCNC(N)=O)ccc31)[C@H](c1ccc(OCCO)cc1)N1[C@H](c3ccccc3)[C@H](c3ccccc3)OC(=O)[C@H]1[C@@H]2C(=O)Nc1nc2ccccc2s1 | 0.483 | -1.6 (inactive) | 0.627 (inactive) | -1.2 (inactive) | 0.422 | -0.224 | 0.72 | 0.471 | 1.6 | 2.28 (inactive) | 0.0844 | 2.66 (inactive) | 1.67 (inactive) | 0.73 (inactive) | 1.24 (inactive) | 0.652 | 0.398 (inactive) | -0.211 (inactive) | 1.12 |
| CO[C@H]1COC(=O)CC=C[C@@H](C)COC(=O)[C@@H](C)NC(=O)CC=C[C@@H]1C | 0.272 | -3.48 (inactive) | 0.608 (inactive) | -1.09 (inactive) | -0.697 | -0.218 | 2.49 | 0.711 | 2.06 | -0.414 (inactive) | -0.276 | -0.401 (inactive) | -0.599 (inactive) | -0.768 (inactive) | -0.872 (inactive) | 2.57 | -0.206 (inactive) | 0.534 (inactive) | 0.984 |
| CO[C@H]1COC(=O)[C@@H](C)COC(=O)[C@H](Cc2ccccc2)NC(=O)CC=C[C@H]1C | -0.0116 | -0.317 (inactive) | 0.432 (inactive) | -0.968 (inactive) | -0.666 | -0.0889 | 0.268 | 0.0916 | 1.85 | -0.507 (inactive) | -0.363 | -0.318 (inactive) | -1.31 (inactive) | -0.116 (inactive) | -2.15 (inactive) | 0.627 | 0.714 (inactive) | 0.791 (inactive) | 0.299 |
| COC(=O)C1=CC(c2ccc(CO)cc2)=CC(C2CC2)N(Cc2sc3ccccc3c2Cl)C=C1C(=O)OC (stereo unspecified) | 0.213 | -5.35 (inactive) | 0.272 (inactive) | -1.57 (inactive) | 2.25 | 0.23 | 0.454 | 1.45 | 0.313 | -0.248 (inactive) | 0.385 | 13.7 (active) | 0.815 (inactive) | -0.994 (inactive) | -1.07 (inactive) | 0.983 | -0.872 (inactive) | -0.189 (inactive) | -0.0786 |
| CCC(=O)[C@]12O[C@@]3([C@@H]4C(=O)OCC[C@@H]41)N(CC)C(C)=C(C(=O)OC)[C@@H](c1ccccc1)N3C2=O | -0.0488 | -3.62 (inactive) | -0.0708 (inactive) | -1.58 (inactive) | -0.194 | -0.283 | -0.0028 | -0.063 | 1.92 | 0.362 (inactive) | -0.29 | 0.91 (inactive) | -0.071 (inactive) | -1.35 (inactive) | -1.08 (inactive) | 0.815 | 1.5 (inactive) | -1.36 (inactive) | 0.922 |
| O=[N+]([O-])c1ccc(C[n+]2ccc3ccc(O)cc3c2)o1 | 0.465 | -0.893 (inactive) | -0.815 (inactive) | -1.3 (inactive) | 1.29 | 0.0857 | 0.244 | 1.07 | 0.841 | 0.653 (inactive) | -0.283 | 1.08 (inactive) | -0.678 (inactive) | -0.859 (inactive) | -1.53 (inactive) | 0.829 | -0.94 (inactive) | -1.09 (inactive) | -0.424 |
| [N-]=[N+]=Nc1ccccc1C[C@@]1(C(=O)N2CCOCC2)N=C(c2ccc(OCCCO)cc2)O[C@@H]1c1ccccc1N=[N+]=[N-] | 0.372 | -5.17 (inactive) | 2.75 (inactive) | -1.37 (inactive) | 0.955 | 0.0982 | 0.644 | 0.407 | 0.174 | 1.94 (inactive) | 0.241 | 29.9 (active) | 27.6 (active) | 3.13 (inactive) | 4.27 (inactive) | 2.07 | 0.781 (inactive) | 0.516 (inactive) | -0.745 |
| COc1cc(CO)cc(I)c1O[C@H]1C=C(C(=O)NCCO)C[C@@H](NCCc2c[nH]c3ccccc23)[C@@H]1O | 0.241 | -3.34 (inactive) | 2.29 (inactive) | -2.33 (inactive) | 0.0072 | -0.0954 | 0.75 | 0.237 | 0.888 | 0.878 (inactive) | 0.335 | 11.3 (active) | 0.928 (inactive) | 1.22 (inactive) | -0.869 (inactive) | 2.21 | -0.912 (inactive) | -1.4 (inactive) | -0.447 |
| CCCNC(=O)[C@@]1(Sc2ccc(C)cc2)CC(=O)N(Cc2ccccc2Cl)[C@@H]1c1ccc(CO)cc1 | 0.222 | -6.06 (inactive) | 0.443 (inactive) | -1.43 (inactive) | 0.124 | 0.0925 | 0.369 | 0.17 | 1.86 | 2.06 (inactive) | 0.369 | 3.09 (inactive) | -0.114 (inactive) | -1.35 (inactive) | -0.772 (inactive) | 3.71 | -0.773 (inactive) | -0.99 (inactive) | -0.176 |
